Among all 43,000 compounds or so, about 830 (1.9%) were called active. Roughly 30% stayed inconclusive and do not appear here. How the source made its calls: active means clear falling dose curves in both reporters; inconclusive means both reporters move, but less clearly or upward; inactive means either reporter flat; the % is the NLuc reporter signal. The entries come from a sample that favours actives as a whole. Entries that show only a call come without a potency.
Potency means the concentration at half of the fitted maximal effect.

The assay can be described thus: Cell-based coincidence reporter assay to measure PMP22 gene transcription in S16 Pmp22-F2sN cells - Primary screen. To be noted: S16 Pmp22-F2sN Schwann cells (luciferase reporters placed in the Pmp22 gene), FLuc/NLuc coincidence luminescence, 24 h; series mostly up to 57.5 µM. An excerpt: Assay Provider: Jim Inglese Ph.D. National Center for Advancing Translational Science, National Institutes of Health, Rockville, MD CMT is a heterogeneous group of neurological disorders that affect approximately 1 in 2,500 people. In particular, the most common form of CMT, CMT1A is genetically linked to the duplication of the PMP22 gene which leads to Schwann cell overexpression, thus manifesting itself as a typical case of dose-sensitive diseases. To identify small molecule compounds that can mediate the expression of PMP22 we developed a phenotypic assay screening strategy by utilizing genome editing techniques to construct Schwann cell lines containing novel reporter technology to monitor the transcriptional or translational regulation of PMP22. For high sensitivity we use a bioluminescent reporter system embedded in the 3' UTR of the PMP22 gene (S16(c9) Pmp22-F2sN) to identify compounds that inhibit gene expression. […] We can further discriminate the effect of all transcriptionally active molecules on PMP22 translation or stability with an assay that incorporates a short NLuc peptide (HiBiT) at the C-terminus of expressed PMP22 (S16(f8) PMP22-HiBiT) allowing alpha complementation and luminescence detection of membrane-associated PMP22 protein. These assays were screened against the NCATS Sytravon Library Collection. Miniaturization of these assays to 1536-well plate format for quantitative high throughput screening (qHTS) yielded rich data sets immediately from the qHTS assay (S16(c9) Pmp22-F2sN), when compared with data from a cell viability assay (Cell TiterGlo) to identify compounds that decreased the output signals through cellular toxicity to streamline the selection process of actives for subsequent characterization using the HiBiT assay (S16(f8) PMP22-HiBiT).
Cell-based coincidence reporter assay to measure PMP22 gene transcription in S16 Pmp22-F2sN cells PROTOCOL TABLE (format as described by Inglese J, Shamu CE and Guy RK. 2007) SEQUENCE No. (e.g., 1, 2, 3, etc.); […] (e.g., Cells, Incubation, Reagent, etc.); VALUE and DESCRIPTION. 1. Cells. Add 500-1,000 cells in 4 uL in growth media (DMEM High Glucose, No Phenol Red media + 10% heat-inactivated FBS + 1% Pen/Strep supplemented media) per well into Greiner 1536-well white/solid bottom high base, TC-treated plates. 2. Compounds. Library compounds and controls added at 23nL per well, transferred by Pin Tool. 3. Incubation. Incubate plates at 37C, 5% CO2, 95% RH for 24 h. 4. Reagent. Add 3.5uL Nano-Glo Dual-Luciferase Reporter Assay System reagent 1: Lysis and FLuc reagent per well of Greiner 1536-well plates. 5. Incubation. Incubate plates at room temperature for 10 min., protect from light. 6. Detector. FLuc luminescence measured using CCD-based camera (Viewlux). 7. Reagent. Add 3.5uL Nano-Glo Dual-Luciferase Reporter Assay System reagent 2: Stop&Glo reagent per well of Greiner 1536-well plates. 8. Incubation. Incubate plates at room temperature for 10 min., protect from light. 9. Detector. NLuc luminescence measured using CCD-based camera (Viewlux). NOTES (numbers refer to Sequence numbers above; values are from representative experiments) 6. Luminescence Read #1 (FLuc): Clear filter; Exposure = 10 sec, Gain = High, Speed = Slow, Binning = 2X 9. Luminescence Read #2 (NLuc): Clear filter; Exposure = 1 sec, Gain = High, Speed = Slow, Binning = 2X REFERENCES: 1. Inglese J, Shamu CE and Guy RK, Reporting data from high throughput screening of small molecule libraries, Nature Chemical Biology, 2007, 3(8): 438-441. doi.org/10.1038/nchembio0807-438 2. Yasgar A, Shinn P, Jadhav A, Auld DS, Michael S, Zheng W, Austin CP, Inglese J and Simeonov A, Compound Management for Quantitative High-Throughput Screening. J. Assoc. Lab. Auto., 2008, 13: 79-89. doi: 10.1016/j.jala.2007.12.004
For the compound `CCOC(=O)c1c(C)[nH]c(C)c1S(=O)(=O)N(C)CC(=O)N1CCN(c2ccccc2)CC1`, the Potency result is “inactive”.

`O=C(Nc1ccc(F)cc1F)c1ccc2c(=O)n3c(nc2c1)CCCCC3`: the Potency result is “inactive”.

On to `CCOc1ccc(N2CC(c3nc4ccccc4n3CCOc3ccc(OC)cc3)CC2=O)cc1` (configuration not stated), for which the Potency entry is “inactive”.

As for `Cc1cc(C)cc(NC(=O)CCS(=O)(=O)c2cc3c4c(c2)CCN4C(=O)CC3)c1`, the Potency result was “inactive”.

With `CCCCOc1ccc(Cn2c(=O)oc3ccc(C)cc32)cc1OC`, the Potency entry was “inactive”.

For the compound `CCCCOc1ccc(CN2C(=O)C(=O)c3cc(Br)cc(C)c32)cc1OC`, the Potency is 4.5 µM (active).

Consider `Cc1ccccc1CNC(=O)CSc1nnc(C)c2c(C)n(-c3ccccc3)nc12`, for which the Potency is 16.8 µM (active).

`CCCn1c2ccccc2c2cnn(CC(=O)NCC3CCN(Cc4ccc(C)cc4)CC3)c(=O)c21`: the Potency was 18.9 µM (active).

With `Cc1cc2oc(C(=O)N(Cc3ccc(Cl)cc3)Cc3ccco3)c(C)c2cc1Cl`, the Potency result was “inactive”.

Consider `Cc1cccc(C(=O)Nc2ccc(-c3nc4ncccc4o3)cc2C)c1`, for which the Potency entry is “inactive”.

For the compound `CCc1ccc2oc(-c3ccc(C)c(NC(=O)/C=C/c4ccco4)c3)nc2c1`, the Potency entry was “inactive”.

For `CCOCCCNC(=O)c1ccc2nc(CCc3ccccc3)oc2c1`, the Potency result is “inactive”.

For `Cc1ccc(-c2cc(C(F)(F)F)c(C#N)c(SCC(=O)Nc3ccccc3)n2)cc1`, the Potency entry is “inactive”.

For `COc1ccccc1CNC(=O)C(=O)NCC(c1ccco1)S(=O)(=O)c1ccc(F)cc1` (configuration not stated), the Potency result was “inactive”.

Turning to `CCSc1ncc(Cl)c(C(=O)Nc2cc(C)ccc2C)n1`, the Potency result is “inactive”.

For `COc1ccc(/C=C/c2noc(-c3ccccc3O)n2)cc1OC`, the Potency entry was “inactive”.

Regarding `Cc1ccc(C)c(N2CCN(C(=O)CCc3c(C)nc4c(c3C)c(=O)n(C)c(=O)n4C)CC2)c1`, the Potency result is “inactive”.

`Cc1c(-c2nc(-c3ccc4c(c3)OCO4)no2)nnn1-c1ccc(Br)cc1F`: the Potency entry was “inactive”.

`O=S(=O)(c1ccc2nc(NCc3ccccc3Cl)ccc2c1)N1CCCCC1`: the Potency result was “inactive”.

Turning to `O=C(NCCCc1ccccc1)c1ccc2c(c1)sc1nc(-c3ccc(F)cc3)cn12`, the Potency result is “inactive”.

Turning to `CC(C)S(=O)(=O)c1oc(-c2ccc(F)cc2)nc1S(=O)(=O)c1ccc(F)cc1`, the Potency is 2.05 µM (active).

Consider `Brc1ccc(-c2noc(-c3ccccc3)n2)o1`, for which the Potency result is “inactive”.

In the case of `Cc1cc(F)ccc1NS(=O)(=O)c1ccc(-n2cccn2)cc1`, the Potency is 15 µM (active).

As to `CC1=Nc2cc(C(=O)NCc3ccc(C)cc3)ccc2Sc2ccc(Cl)cc21`, the Potency result was “inactive”.

Take `Cc1ccc(CCNC(=O)C2CCN(c3nnc(-n4cccc4CNc4ccc(C)cc4)s3)CC2)cc1`: the Potency was 20 µM (active).

On to `Cc1c(Cl)cccc1NC(=O)Cn1cc(C(=O)c2cccs2)c2ccccc21`, for which the Potency is 8.91 µM (active).

Consider `O=C(CSc1nnc(-c2ccccc2F)o1)Nc1cccc(C(F)(F)F)c1`, for which the Potency entry is “inactive”.

With `COc1ccccc1NC(=O)CN1C(=O)c2ccccc2Sc2ccc(C(=O)N3CCCC3)cc21`, the Potency entry was “inactive”.

With `CCS(=O)(=O)c1ncc(N(Cc2ccc(F)cc2)Cc2ccco2)c(C(=O)Nc2cc(C)ccc2C)n1`, the Potency entry is “inactive”.

Consider `O=C(CSc1oc(-c2ccco2)nc1S(=O)(=O)c1ccc(Cl)cc1)c1ccccc1`, for which the Potency entry was “inactive”.

In the case of `CC(C)(C)c1ccc(C(=O)NCC(c2ccco2)S(=O)(=O)c2ccc(F)cc2)cc1` (configuration not stated), the Potency is 15.8 µM (active).

For the compound `Cc1cc(N2CCN(c3cccc(C(F)(F)F)c3)CC2)n2nc(-c3ccccc3)nc2n1`, the Potency entry is “inactive”.

Regarding `Fc1ccc(-c2nc(Nc3cccc(Cl)c3)nc3c2COc2ccccc2-3)cc1`, the Potency result is “inactive”.

As for `CCOC(=O)c1c(NC(=O)c2cc(-c3ccc(Cl)cc3)on2)sc2c1CCCC2`, the Potency entry was “inactive”.

Take `Cc1ccc(CNC(=O)CSc2c3c(nc4cc(Cl)ccc24)CCCC3)cc1`: the Potency result was “inactive”.

With `CCOC(=O)C1CCCN(C(=O)c2ccc3c(c2)sc2nc(-c4ccc(CC)cc4)cn23)C1` (configuration not stated), the Potency result was “inactive”.

Regarding `COc1cc(NC(=O)C2CCN(c3cnccn3)CC2)cc(OC)c1`, the Potency result was “inactive”.

On to `CCc1ccc(NC(=O)c2nn(-c3ccc(C)cc3)c(=O)n(C)c2=O)cc1`, for which the Potency result was “inactive”.

For the compound `CCOc1ccc(CNCc2c(C(=O)O)c(C)n(Cc3cccc(OC)c3)c2C)cc1OC`, the Potency result was “inactive”.

As to `CCOC(=O)c1[nH]c(C)c(CCC(=O)N2CCN(c3ccccc3)CC2)c1C`, the Potency result was “inactive”.

On to `O=C(NCC(c1ccco1)S(=O)(=O)c1cccs1)c1ccc(F)cc1` (configuration not stated), for which the Potency entry is “inactive”.

Turning to `COc1ccc(CNC(=O)CSc2nc3ccccc3nc2Cc2ccccc2)cc1`, the Potency result is “inactive”.

Turning to `COc1cccc(CNS(=O)(=O)c2cc3c(cc2C)n(C)c(=O)c(=O)n3C)c1`, the Potency entry is “inactive”.

`Cc1ccc(C)c(N2CCN(C(=O)Cc3c(C(=O)O)c(C)cn3C)CC2)c1`: the Potency result was “inactive”.

Turning to `COc1cccc(NC(=O)C(=O)NCC(c2ccc3c(c2)OCO3)N2CCN(C)CC2)c1` (configuration not stated), the Potency entry is “inactive”.

Take `Cc1ccc(-n2c(=O)c3cccnc3n2CC(=O)NCc2ccc(F)cc2)cc1C`: the Potency entry was “inactive”.

Consider `CCCn1c(=N)c(C(=O)NCc2ccccc2)cc2c(=O)n3cccc(C)c3nc21`, for which the Potency is 2.24 µM (active).
